Screens (PubChem BioAssay)
Most compounds without a hit are left out; they make up all but 15% or so of the library.
HCV inhibitor: inhibitors of hepatitis C virus infection; Huh7.5.1 HCVcc-Cre infection, luciferase reporter, 44 h; Potency, µM (doses to about 41.8 µM), without a hit: top-dose activity change, negative = inhibition, most hits filed as inhibitors; 340,000 compounds, 3.4% hits; also: potency is read from the fitted curve at half-maximal effect; % is scaled to controls: 0 for no effect and ±100 for the full control effect
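1,000 cells/well; 4 h culture; + compound; + HCVcc-Cre (~0.5 moi); 44 h; luciferase substrate, RT 15 min; read 15 sec.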
SARS PLpro yeast: blocks SARS-CoV papain-like protease in a yeast assay; S. cerevisiae expressing SARS-CoV PLpro, growth rescue; Potency, µM (doses to about 32.9 µM), for inactives: top-dose activity, positive = growth rescue, hits mostly activators; 330,000 compounds, 0.19% hits; AID 485353; calls by dose curve; also: potency is read from the fitted curve at half-maximal effect; 0% is about no effect; nearly all actives have a fitted effect of over 55% in size
Sm TGR block: blocks Schistosoma mansoni thioredoxin glutathione reductase. purified TGR, DTNB reduction, TNB absorbance 405 nm. 360,000 compounds, 3% hits. Q962Y6. Potency, µM (titrated, usually from 114 µM), inactives show at the highest dose activity change, negative = inhibition, most hits filed as inhibitors; also: potency is read from the fitted curve at half-maximal effect; % is scaled to controls: 0 for no effect and ±100 for the full control effect; nearly all actives have a fitted effect of over 60% in size
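TGR 20 nM + NADPH 100 uM (dispensed conc.), cpd preinc 15 min RT; start with NADPH (500 uM addition) then DTNB (15 mM addition). Kinetic TNB absorbance, 405 nm filter. Four-parameter Hill fit across titration.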
Pf growth 96h: P. falciparum growth inhibition at 96 hours; P. falciparum luciferase reporter growth, 96 h; Potency, µM (highest dose often 28.7 µM), inactives show at the top dose activity change, negative = inhibition, actives largely listed as inhibitors; 320,000 compounds, 6.9% hits; also: potency is read from the fitted curve at half-maximal effect; % is scaled to controls: 0 for no effect and ±100 for the full control effect
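Delayed-death screen, second-generation endpoint: infected erythrocytes, 2% hematocrit, 0.05% parasitemia final; 96 hours at 37 C, 5% CO2; luciferase detection reagent; luminescence decrease equals reduced growth.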
HCMV inh: blocks human cytomegalovirus replication. HFF cells, HCMV-luciferase reporter, 72 h; hits give low values. activity change, negative = inhibition, % at 57.5 µM. 410,000 compounds, 4.5% hits. AID 1259415; in the data active = activity change below about -60%; inconclusive = no clear call, values can overlap the other calls; inactive = above about -39%; also: % is scaled to controls: 0 for no effect and ±100 for the full control effect
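HFF cells seeded 16 h at 37C, treated with compounds, infected with luciferase-reporter HCMV at MOI 1 PFU/cell; luciferase read at 72 h post infection, normalized to buffer-only and Salinomycin controls.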
Pf growth 48h: P. falciparum growth inhibition at 48 hours (one generation). P. falciparum luciferase growth in erythrocytes, 48 h. Potency, µM (top dose mostly 28.7 µM), inactives show at the highest dose activity change, negative = inhibition, usual class: inhibitors. 310,000 compounds, 5.9% hits. AID 504832; also: potency is read from the fitted curve at half-maximal effect; % is scaled to controls: 0 for no effect and ±100 for the full control effect
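Parasite viability was followed by luminescence of a genomically integrated firefly luciferase. Cultures held 0.1% parasitemia at 2% hematocrit (final), incubated under 5% CO2 at 37 C.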
Numbers without * were called inactive; ? = inconclusive; / = not tested or not shown; + = active, no number; ! = not active in a repeat; [ ] = another dose, or the depositor's remark. Unless noted, calls follow the shape of the dose curve; as a rule, active = well fitted curve in the direction sought with a large enough effect; inconclusive = small, poorly fitted or top-dose-only effect, or another doubt; inactive = no such curve, though single readings can be large; an effect the other way counts as inactive or inconclusive.

SMILES	HCV inhibitor	SARS PLpro yeast	Sm TGR block	Pf growth 96h	HCMV inh	Pf growth 48h
COc1ccc(C(=O)COC(=O)c2cc(=O)c3ccccc3o2)cc1	14%	-4%	/	/	28	/
O=S(=O)(c1ccc(Br)s1)N1CCN(c2cccc(C(F)(F)F)c2)CC1	/	/	4%	/	0	/
COc1ccc(S(=O)(=O)N2CN(Cc3ccco3)c3nc4ccccc4nc32)cc1	-6%	-2%	11µM*	43%	/	12µM*
CC(C)(C)OC(=O)NCCc1nnc(S(=O)(=O)Cc2ccc(Cl)cc2Cl)o1	?	-1%	0.89µM*	8%	47	-13%
Cn1c(-c2cccc(Br)c2)cnc1NCc1ccccc1O	-15%	-1%	-22%	5.2µM*	35	?
O=S(=O)(c1ccccc1)c1nc(-c2ccccc2)oc1N1CCCC1	-4%	0%	-23%	32%	?	0%
CC(C)(C)c1ccc(C(=O)Nn2c(CCC(=O)O)ccc2-c2cccs2)cc1	?	1%	50µM*	/	23	15%
CCCCn1c(N)c(N(CCOC)C(=O)CSCc2ccccc2C)c(=O)[nH]c1=O	2%	1%	-13%	55%	-97*	23%
CCOc1ccccc1C1CC(=O)Nc2c1c(=O)n(C)c(=O)n2C (centres undefined)	10%	7%	-6%	-24%	7	/
O=C(c1cnn2c1NC(c1ccco1)CC2C(F)(F)F)N1CCN(c2cccc(Cl)c2)CC1 (centres undefined)	10µM*	11%	?	/	-22	?
COc1ccccc1CCNC(=O)c1cc(COc2cccc(C(F)(F)F)c2)on1	?	-5%	8%	?	+	-2%
CCOC(=O)CC(=O)CSc1nc2cc(C)ccc2cc1C	?	-4%	-4%	13µM*	52	?
CCOCCCNC(=O)C(NC(=O)C1CCC(=O)N1)c1ccc(C)cc1 (centres undefined)	11%	-5%	5%	/	-5	2%
O=C(NCCN1CCOCC1)c1c(O)nc2ccccn2c1=O	21%	-3%	-15%	15%	11	19%
COc1ccccc1CNS(=O)(=O)c1ccc(F)c(C(=O)Nc2cc(Cl)ccc2OC)c1	/	/	2%	/	0	/
COc1cc(C2NC(=O)CCC2[N+](=O)[O-])cc(Br)c1OC (centres undefined)	6%	1%	5%	-4%	-31	-24%[0.00184 µM]
CC(=O)Nc1ccc(CN2CCc3c([nH]c4ccccc34)C2C(C)(C)C)cc1 (centres undefined)	4%	3%	50µM*	-5%	120	-27%
COc1cc(C2CC(=O)Nc3c2c(C)nn3-c2nc(C)cc(C)n2)cc(OC)c1O (centres undefined)	/	/	1%	/	7	/
O=C(NCc1csc2ccccc12)Nc1cc(Cl)cc(Cl)c1	?	-1%	2%	?	-62*	?
Cn1c(=O)c2c(ncn2CC(=O)OCC(=O)c2ccc(Br)cc2)n(C)c1=O	/	/	/	/	-6	/
CN(C)CCCN=Cc1c(O)n(Cc2ccc3c(c2)OCO3)c(=O)c2ccccc12	/	1%	1%	?	/	-6%
CCOC(=O)c1oc2ccc(S(=O)(=O)Nc3ccc4c(c3)n(C)c(=O)n4C)cc2c1C	?	-3%	-15%	/	-65*	?
Cc1cccc(NC(=O)NCCc2c[nH]c3ccccc23)c1	-2%	0%	17%	37%	-20	-1%
CCOc1cccc(C(=O)Nc2nc(-c3ccc(S(=O)(=O)N4CCOCC4)cc3)cs2)c1	-28%	2%	11%	/	-13	5.2µM*
COc1ccc(CN2CCN(CCc3ccccc3)C(CCO)C2)cc1Cn1cncn1 (centres undefined)	-19%	1%	-22%	?	-33	5.2µM*
SMILES	HCV inhibitor	SARS PLpro yeast	Sm TGR block	Pf growth 96h	HCMV inh	Pf growth 48h
COc1ccc(CC(=O)NCC(c2cccs2)S(=O)(=O)c2ccc(Cl)cc2)cc1 (centres undefined)	/	/	11µM*	/	?	/
Cc1ccc(NC(=O)C2CCN(S(=O)(=O)c3ccc4c(c3)CCCC(=O)N4)CC2)c(Cl)c1	/	/	0%	/	-28	/
COC(=O)c1cc2oc3ccccc3c2n1CC(=O)Nc1ccc(OC)c(OC)c1	/	/	-2%	/	-2	/
COCCn1c(=O)c2cc3c(=O)n(CCOC)c(=O)c3cc2c1=O	10%	21%	0%	-3%	-20	/
C#CCNC(=O)C1=C[C@@H](c2ccc3c(c2)OCO3)[C@H](CCCO)[C@@H](OCC)O1	-5%	1%	45µM*	?	2	1%
CC(=O)c1ccsc1-c1c(C)cc2oc(=O)cc(-c3ccccc3)c2c1C	?	8%	/	/	-20	/
CCN1CCc2c(sc(-n3cccc3)c2C(C)NC(=O)Nc2cc(Cl)c(OC)cc2OC)C1 (centres undefined)	/	/	-6%	/	21	/
COCCc1nn2c(=O)cc(COC(=O)c3ccc(OC)c(OC)c3)nc2s1	/	/	-7%	/	-12	/
CC(C)(C)Sc1ccc([N+](=O)[O-])cc1C(=O)Nc1ccncc1	-7%	0%	12%	0.93µM*	-3	?
Cc1ccc(Nc2c(-c3ccc(C)o3)nc3ncccn23)cc1	14%	-1%	20µM*	5%	-32	-10%
CCC1CN(C(=O)NCc2ccc(C)cc2)c2cc(C)ccc2O1 (centres undefined)	-23%	0%	-16%	?	-75*!	?
CC(C)c1ccc(N2C(=O)CSC23C(=O)N(Cc2ccccc2F)c2ccccc23)cc1 (centres undefined)	/	/	0%	/	-3	/
N#Cc1ccc(N2C(=O)[C@@H]3C(C(=O)c4ccc5ccccc5n4)=NN[C@@H]3C2=O)cc1	?	-38%	50µM*	-15%	-10	2%
CCN1C(=O)/C(=C\c2ccc([N+](=O)[O-])s2)C(=O)NC1=S	/	2%	2.8µM*	?	/	-6%
NC(=O)c1ccc(N2CCN(c3ccccc3O)CC2)c([N+](=O)[O-])c1	-10%	-6%	-2%	-12%	-21	0%
Cc1cc(SCc2ccc(C(F)(F)F)cc2)nc(=O)[nH]1	6%	2%	1%	-7%	+	0%
CCOc1ccc(Nc2ccc(S(=O)(=O)N3CCN(C)CC3)cc2[N+](=O)[O-])cc1OCC	?	0%	-1%	?	-5	12µM*
CC(C)c1cc(NCC2CCCO2)n2c(nc3ccccc32)c1C#N (centres undefined)	?	-8%	-14%	/	-60*	6.6µM*
Cc1onc(-c2ccccc2Cl)c1C(=O)Nc1ccc(CN2CCCC2)cc1	?	1%	79µM*	/	-10	?
